Laboratory results as given in PubChem BioAssay (NCI).
Several values for one entry are separate records, joined by “and”; a condition that tells them apart may be missing. Identical values can stand only once. Compounds without any hit were thinned out: in the full panel of roughly 83,000, 20% have a hit.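 Single-concentration screen, 48 h exposure, 96-well plates. Endpoint: percent growth. Below 10 = active.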 Activity calls are given as the source filed them.

Tests used:
Assay in all cases: NCI-60 one-dose screen, 48 h (100 = growth as untreated, 0 = no growth, -100 = all killed)
Details in all cases: 10 µM unless noted
NCI-H23 lung = tested on: NCI-H23 lung
NCI-H226 lung = tested on: NCI-H226 lung
NCI-H322M lung = tested on: NCI-H322M lung
HOP-62 NSCLC = tested on: HOP-62 NSCLC
NCI-H460 lung = tested on: NCI-H460 lung
HOP-92 NSCLC = tested on: HOP-92 NSCLC
NCI-H522 lung = tested on: NCI-H522 lung
A549/ATCC NSCLC = tested on: A549/ATCC NSCLC
786-0 renal = tested on: 786-0 renal
COLO 205 colon = tested on: COLO 205 colon
DU-145 prostate = tested on: DU-145 prostate
K-562 leukemia = tested on: K-562 leukemia
MALME-3M melanoma = tested on: MALME-3M melanoma
MDA-MB-231 breast = tested on: MDA-MB-231 breast
RXF 393 renal = tested on: RXF 393 renal
SF-268 CNS = tested on: SF-268 CNS
SF-295 CNS = tested on: SF-295 CNS
SF-539 CNS = tested on: SF-539 CNS
UACC-257 melanoma = tested on: UACC-257 melanoma
M14 melanoma = tested on: M14 melanoma

Row | Compound | growth (NCI-H23 lung) | growth (NCI-H226 lung) | growth (NCI-H322M lung) | growth (HOP-62 NSCLC) | growth (NCI-H460 lung) | growth (HOP-92 NSCLC) | growth (NCI-H522 lung) | growth (A549/ATCC NSCLC) | growth (786-0 renal) | growth (COLO 205 colon) | growth (DU-145 prostate) | growth (K-562 leukemia) | growth (MALME-3M melanoma) | growth (MDA-MB-231 breast) | growth (RXF 393 renal) | growth (SF-268 CNS) | growth (SF-295 CNS) | growth (SF-539 CNS) | growth (UACC-257 melanoma) | growth (M14 melanoma)
1 | CCOC(=N)c1ccc(C(=N)OCC)cc1 | 101% (inactive) | 100% (inactive) | 113% (inactive) | 84.2% (inactive) | 111% (inactive) | 93% (inactive) | 97.3% (inactive) | 99.7% (inactive) | 86.8% (inactive) | 103% (inactive) | 103% (inactive) | 98.7% (inactive) | 106% (inactive) | 96.3% (inactive) | 112% (inactive) | 98.4% (inactive) | 91.6% (inactive) | 98.1% (inactive) | 102% (inactive) | 104% (inactive)
2 | N#CC1c2ccccc2C=CN1C(=O)c1ccccc1 (stereo not given) | 104% (inactive) and 112% (inactive) | 103% (inactive) and 89.1% (inactive) | 105% (inactive) and 103% (inactive) | 126% (inactive) and 101% (inactive) | 106% (inactive) and 98.9% (inactive) | 75.5% (inactive) | 103% (inactive) and 91.7% (inactive) | 104% (inactive) and 107% (inactive) | 107% (inactive) and 102% (inactive) | 126% (inactive) and 157% (inactive) | 108% (inactive) and 94.1% (inactive) | 99.6% (inactive) and 112% (inactive) | 94.8% (inactive) and 108% (inactive) | 96% (inactive) and 94.1% (inactive) | 136% (inactive) and 118% (inactive) | 111% (inactive) and 84.8% (inactive) | 101% (inactive) and 93.3% (inactive) | 112% (inactive) and 86.6% (inactive) | 103% (inactive) and 113% (inactive) | 99.9% (inactive) and 98.7% (inactive)
3 | CC(=O)Nc1ccc(OC(C)=O)cc1 | 12% (inactive) and 103% (inactive) | 5.48% (active) and 98.2% (inactive) | 29.5% (inactive) and 112% (inactive) | 8.93% (active) and 111% (inactive) | 2.3% (active) and 98.6% (inactive) | 102% (inactive) | -31.9% (active) and 105% (inactive) | 6.06% (active) and 102% (inactive) | 11.4% (inactive) and 99.9% (inactive) | -81.3% (active) and 108% (inactive) | -16.4% (active) and 109% (inactive) | 8.26% (active) and 106% (inactive) | 44.4% (inactive) and 111% (inactive) | -20.3% (active) and 111% (inactive) | -5.2% (active) and 95.3% (inactive) | 23.1% (inactive) and 103% (inactive) | 9.59% (active) and 105% (inactive) | 2.32% (active) and 95.1% (inactive) | 55.4% (inactive) and 102% (inactive) | 0.268% (active) and 103% (inactive)
4 | COC1C(OC(N)=O)C(O)C(Oc2ccc3c(O)c(NC(=O)c4ccc(O)c(CC=C(C)C)c4)c(=O)oc3c2C)OC1(C)C (stereo not given) | 104% (inactive) and 93.7% (inactive) | 104% (inactive) and 90.5% (inactive) | 105% (inactive) and 102% (inactive) | 101% (inactive) and 98.5% (inactive) | 116% (inactive) and 94.9% (inactive) | 78.6% (inactive) | 44.3% (inactive) and 131% (inactive) | 105% (inactive) and 103% (inactive) | 94.2% (inactive) and 101% (inactive) | 108% (inactive) and 104% (inactive) | 106% (inactive) and 105% (inactive) | 79.4% (inactive) and 116% (inactive) | 121% (inactive) and 101% (inactive) | 108% (inactive) and 88.2% (inactive) | 104% (inactive) and 98.2% (inactive) | 104% (inactive) and 97.1% (inactive) | 92.7% (inactive) and 94.9% (inactive) | 98% (inactive) and 97.1% (inactive) | 104% (inactive) and 101% (inactive) | 102% (inactive) and 99.2% (inactive)
5 | Nc1nc(=S)c2[nH]cnc2[nH]1 | 17.6% (inactive) and 161% (inactive) | 39% (inactive) and 37.4% (inactive) | 39.2% (inactive) and 85.7% (inactive) | 16.5% (inactive) and 18% (inactive) | 3.77% (active) and 6.79% (active) | -2.57% (active) | -4.74% (active) and 7.57% (active) | 31.7% (inactive) and 2.46% (active) | 17.2% (inactive) and 9.97% (active) | -27.5% (active) and 7.45% (active) | 21.3% (inactive) and 21% (inactive) | 9.77% (active) and -2.79% (active) | 21.6% (inactive) and 35.7% (inactive) | 32.9% (inactive) and 29.4% (inactive) | 5.3% (active) and -2.73% (active) | 17.8% (inactive) and 26.3% (inactive) | 25.6% (inactive) and 19% (inactive) | 7.88% (active) | 41.4% (inactive) and 24.2% (inactive) | 5.54% (active)
6 | COC(=O)c1nc(=S)[nH]c(C(=O)OC)c1C(=O)c1ccccc1 | 101% (inactive) | 90.2% (inactive) | 106% (inactive) | 113% (inactive) | 114% (inactive) | 92% (inactive) | 103% (inactive) | 112% (inactive) | 120% (inactive) | 119% (inactive) | 116% (inactive) | 111% (inactive) | 97.1% (inactive) | 93.5% (inactive) | 99.2% (inactive) | 108% (inactive) | 103% (inactive) | 87.8% (inactive) | 123% (inactive) | 113% (inactive)
7 | CCN(C)c1ccccc1 | 102% (inactive) | 95.7% (inactive) | 111% (inactive) | 108% (inactive) | 108% (inactive) | 101% (inactive) | 99.5% (inactive) | 105% (inactive) | 97% (inactive) | 95.7% (inactive) | 108% (inactive) | 110% (inactive) | 96% (inactive) | 98.8% (inactive) | 106% (inactive) | 99.1% (inactive) | 91% (inactive) | 97.7% (inactive) | 103% (inactive) | 100% (inactive)
8 | O=C(NC(=O)c1ccc(F)c(Cl)c1)NC1CC1 | 104% (inactive) and 98.8% (inactive) | 99.6% (inactive) and 90.7% (inactive) | 113% (inactive) and 110% (inactive) | 107% (inactive) and 101% (inactive) | 100% (inactive) and 102% (inactive) | 99.8% (inactive) | 75.7% (inactive) and 85.1% (inactive) | 81.8% (inactive) and 99.2% (inactive) | 98.7% (inactive) and 94.1% (inactive) | 113% (inactive) and 108% (inactive) | 106% (inactive) and 98.7% (inactive) | 78.4% (inactive) and 95.9% (inactive) | 107% (inactive) and 98.9% (inactive) | 117% (inactive) | 113% (inactive) | 103% (inactive) | 104% (inactive) and 99.5% (inactive) | 110% (inactive) and 98.4% (inactive) | 97.3% (inactive) and 103% (inactive) | 94.7% (inactive) and 109% (inactive)
9 | Cc1ccc(N)cc1S(=O)(=O)O | 109% (inactive) and 107% (inactive) | 109% (inactive) | 125% (inactive) and 113% (inactive) | 104% (inactive) and 112% (inactive) | 109% (inactive) and 107% (inactive) | 93.1% (inactive) | 127% (inactive) | 108% (inactive) and 102% (inactive) | 107% (inactive) and 98.5% (inactive) | 109% (inactive) and 111% (inactive) | 111% (inactive) and 119% (inactive) | 98.3% (inactive) and 85.5% (inactive) | 122% (inactive) and 113% (inactive) | 109% (inactive) | 124% (inactive) and 108% (inactive) | 101% (inactive) and 102% (inactive) | 111% (inactive) and 112% (inactive) | 104% (inactive) and 120% (inactive) | 117% (inactive) and 92.7% (inactive) | 105% (inactive) and 101% (inactive)
